PubChem BioAssay AID1159580 (chemical genetic matrix, 2015)
Where “and” joins values, the source holds several entries; their conditions need not be identical. Equal values may be shown once. The whole screen tested about 5,500 compounds, of which about 2,000 (36%) were called active. Roughly 18% stayed inconclusive and do not appear here. No stated cut-off is given here; in the data, active means normalized growth mostly below about 0.91 (no sharp cut-off); inconclusive means no clear call, values can overlap the other calls; inactive means mostly above about 0.92. The list shows a part of the results.

Experiment: chemical genetic growth profiling, strain panel (AID 1159580);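 further: tested at 20 µM; growth read once vehicle control cultures reached saturation at 30 °C; 1 = growth at the plate median or of vehicle wells; lower values mean less growth of the strain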
Details: S. cerevisiae deletion strains, growth OD

Measured: normalized growth

COC(C)(C)CCC[C@H](C)C/C=C/C(C)=C/C(=O)OC(C)C
inactive: locus YAL013W, strain DEP1, hits give low values 0.998 | locus YAL021C, strain ccr4, hits give low values 1.03 | locus YAL026C, strain drs2, hits give low values 1.01 | locus YAL030W, strain snc1, hits give low values 1.03 | locus YBL061C, strain skt5, hits give low values 1.02 | locus YBR009C, strain hhf1, hits give low values 1.01 | locus YBR021W, strain FUR4, hits give low values 0.985 | locus YBR023C, strain chs3, hits give low values 1.02 | locus YBR171W, strain sec66, hits give low values 1.02 | locus YBR229C, strain ROT2, hits give low values 1 | locus YBR231C, strain swc5, hits give low values 1 | locus YBR279W, strain paf1, hits give low values 1 | locus YCL011C, strain gbp2, hits give low values 1.02 | locus YCL016C, strain dcc1, hits give low values 1.01 | locus YCL029C, strain bik1, hits give low values 1.05 | locus YCL061C, strain MRC1, hits give low values 1.02 | locus YCL069W, strain vba3, hits give low values 1.03 | locus YCR088W, strain abp1, hits give low values 1.02 | locus YDL005C, strain med2, hits give low values 1 | locus YDL035C, strain GPR1, hits give low values 1 | locus YDL040C, strain nat1, hits give low values 1 | locus YDL074C, strain BRE1, hits give low values 0.998 | locus YDL101C, strain DUN1, hits give low values 1.01 | locus YDL134C, strain PPH21, hits give low values 1.01 | locus YDL185W, strain tfp1, hits give low values 1.01 | locus YDL192W, strain arf1, hits give low values 1.03 | locus YDR001C, strain nth1, hits give low values 1.02 | locus YDR069C, strain doa4, hits give low values 1.01 | locus YDR101C, strain arx1, hits give low values 1.02 | locus YDR137W, strain rgp1, hits give low values 1.09 | locus YDR150W, strain NUM1, hits give low values 0.994 | locus YDR159W, strain sac3, hits give low values 1.03 | locus YDR162C, strain NBP2, hits give low values 1 | locus YDR195W, strain ref2 0.99 | locus YDR297W, strain sur2, hits give low values 1.02 | locus YDR318W, strain mcm21, hits give low values 1.03 | locus YDR334W, strain swr1, hits give low values 1.02 | locus YDR335W, strain msn5, hits give low values 1.03 | locus YDR388W, hits give low values 1.02 | locus YDR392W, strain spt3, hits give low values 1.05 | locus YDR502C, strain sam2, hits give low values 1.03 | locus YEL003W, strain gim4, hits give low values 1.01 | locus YEL037C, strain rad23, hits give low values 1.01 | locus YEL061C, strain CIN8 (second series), hits give low values 1.02 | locus YEL061C, strain CIN8, hits give low values 0.999 | locus YER015W, strain faa2, hits give low values 1.01 | locus YER016W, strain bim1, hits give low values 1.02 | locus YER110C, hits give low values 1.03 | locus YER111C, strain swi4, hits give low values 1.01 | locus YER155C, strain BEM2 (second series), hits give low values 1.01 | locus YER155C, strain BEM2, hits give low values 0.99 | locus YER167W, strain BCK2, hits give low values 1.01 | locus YFR010W, strain ubp6, hits give low values 1 | locus YGL078C, strain dbp3, hits give low values 1.02 | locus YGL086W, strain mad1, hits give low values 1 | locus YGL167C, strain pmr1, hits give low values 1.02 | locus YGL173C, strain kem1, hits give low values 1.02 | locus YGL227W, strain vid30, hits give low values 1.05 | locus YGL240W, strain doc1, hits give low values 1.03 | locus YGL248W, strain PDE1, hits give low values 1.01 | locus YGL253W, strain hxk2, hits give low values 1 | locus YGR078C, strain PAC10, hits give low values 1.01 | locus YGR135W, strain pre9, hits give low values 1.04 | locus YGR229C, strain SMI1, hits give low values 1.03 | locus YGR252W, strain gcn5, hits give low values 1.06 | locus YHR013C, strain ard1, hits give low values 1.03 | locus YHR027C, strain rpn1, hits give low values 1 | locus YHR030C, strain SLT2, hits give low values 1 and 0.961 | locus YHR079C, strain IRE1 (second series), hits give low values 1.01 | locus YHR079C, strain IRE1, hits give low values 0.942 | locus YHR094C, strain hxt1, hits give low values 1.01 | locus YHR129C, strain ARP1, hits give low values 0.998 | locus YHR142W, strain chs7, hits give low values 0.979 | locus YHR200W, strain rpn10, hits give low values 1.02 | locus YIL066C, strain RNR3, hits give low values 1.01 | locus YIL073C, strain SPO22, hits give low values 1.08 | locus YIL125W, strain kgd1, hits give low values 1.01 | locus YIR030C, strain dcg1, hits give low values 1.03 | locus YJL092W, strain hpr5, hits give low values 1.03 | locus YJL095W, strain BCK1 (second series), hits give low values 1.02 | locus YJL095W, strain BCK1, hits give low values 1.03 and 0.955 | locus YJL115W, strain asf1, hits give low values 1.02 | locus YJL129C, strain trk1, hits give low values 0.942 | locus YJL134W, strain LCB3, hits give low values 1 | locus YJL154C, strain vps35, hits give low values 1.01 | locus YJL164C, strain tpk1, hits give low values 1 | locus YJL166W, strain qcr8, hits give low values 1.02 | locus YJL168C, strain set2, hits give low values 1.02 | locus YJL187C, strain SWE1 (second series), hits give low values 1.02 | locus YJR043C, strain POL32, hits give low values 1.01 | locus YJR066W, strain TOR1, hits give low values 0.892
